Only some compounds are listed: those with a hit (about 19% of all), similar ones and a draw of the others.
KB-V1 cytotox – kills drug-selected multidrug resistant KB-V1 cells. actives 3.4% (n = 400,000). Potency, µM (top dose mostly 46.1 µM), usual class: cytotoxic. KB-V1 MDR cells viability, CellTiter-Glo, 72 h; also: nearly all actives have a fitted effect of over 60% in size
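Drug-selected KB-V1 cells, grown in DMEM lacking phenol red with 10% FBS, receive compound titrations; after three days at 37 degrees C, surviving cell ATP is quantified by CellTiter-Glo luminescence and responses normalized and curve-fitted.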
HT1080-NT tox – kills 2HG-producing HT-1080-NT fibrosarcoma cells; Potency, µM (series often up to 46.1 µM), hits mostly cytotoxic; actives 1.6% (n = 360,000); HT-1080-NT fibrosarcoma viability, CellTiter-Glo ATP luminescence, 48 h;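 also: NT is the 2HG producing partner of a matched IDH1 knockdown line; nearly all actives have a fitted effect of over 55% in size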
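A 48-hour cytotoxicity screen used HT-1080-NT cells plated 2 hours before compound delivery. ATP-based CellTiter-Glo luminescence measured viability, normalized to DMSO and no-cell controls.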
HT1080 IDH1KD tx – HT-1080 IDH1 knockdown cell toxicity (counter line). HT-1080 IDH1 knockdown viability, ATP luminescence, 48 h. Potency, µM (highest dose often 46.1 µM), actives largely listed as cytotoxic. actives 2% (n = 360,000). AID 686971
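Viability of IDH1-knockdown HT-1080 fibrosarcoma cells was assessed by CellTiter-Glo after 48 h at 37 °C with titrated compound; concentration-effect curves were classified by fit quality and response size.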
TDP1 cell noCPT – qHTS for Inhibitors of human tyrosyl-DNA phosphodiesterase 1 (TDP1): qHTS in cells in absence of CPT; DT40 Tdp1-/- hTDP1 cells, no CPT, ATP luminescence, 48 h; Potency, µM (titrated, usually from 46.2 µM), hits mostly inhibitors; actives 15% (n = 420,000); AID 686978, 2013; also: nearly all actives have a fitted effect of over 55% in size
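DT40 Tdp1-/-;hTDP1 cells, no CPT (DMSO vehicle only), 400 cells/well; compounds pin-transferred; ≥48 hr, 37 °C; CellTiter-Glo 30 min RT dark, luminescence read.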
TDP1 cell CPT – growth inhibition of DT40 Tdp1-/-;hTDP1 cells with camptothecin (screen for TDP1 inhibitors); chicken DT40 Tdp1-/-;hTDP1 cells + 20 nM CPT, ATP luminescence, 48 h; Potency, µM (titrated, usually from 46.2 µM), actives largely listed as inhibitors; actives 12% (n = 420,000); also: nearly all actives have a fitted effect of over 55% in size
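Cell growth measured by CellTiter-Glo luminescence after a minimum 48 h, 37 C compound exposure with 20 nM CPT in Tdp1-knockout DT40 cells stably expressing hTDP1, seeded 400/well; qHTS titration format.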
KB-3-1 cytotox – kills parental KB-3-1 adenocarcinoma cells | KB-3-1 viability, CellTiter-Glo ATP luminescence, 72 h | Potency, µM (highest dose often 46.1 µM), usual class: cytotoxic | AID 1347075 | actives 1.4% (n = 400,000); also: nearly all actives have a fitted effect of over 60% in size
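72 h, 37 °C compound treatment of KB-3-1 parental cells; CellTiter-Glo added, 10 min, luminescence read. Data corrected against DMSO-only plates and normalized before curve fitting.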
A number is an active result; i = inactive; ? = inconclusive; nt = no result given; [ ] = another dose, or the depositor's remark. Calls follow the shape of the dose curve; as a rule, active = well fitted curve in the direction sought with a large enough effect; inconclusive = small, poorly fitted or top-dose-only effect, or another doubt; inactive = no such curve, though single readings can be large; an effect the other way counts as inactive or inconclusive.

SMILES	KB-V1 cytotox	HT1080-NT tox	HT1080 IDH1KD tx	TDP1 cell noCPT	TDP1 cell CPT	KB-3-1 cytotox
Cc1ccc(-c2cnc(C3CC3)o2)cc1S(=O)(=O)Nc1ccc(F)cc1Cl	?	nt	nt	26µM	?	i
COc1ccnc(NCc2cccnc2)c1C#N	i	i	i	29µM	i	i
Cc1ccccc1Nc1nnc(SCC(=O)c2c(N)n(C)c(=O)n(C)c2=O)s1	i	i	i	?	i	?
NC(CO)C(=O)NNCc1ccc(O)c(O)c1O (stereo unspecified)	i	i	i	4.6µM	3.7µM	?
COC(=O)c1c(NC(=O)C2COc3ccccc3O2)sc2c1CCN(C(C)=O)C2 (stereo unspecified)	i	i	i	?	12µM	i
CCOc1ccc(-n2nc3ccc(NC(=O)Cc4ccccc4)cc3n2)cc1	?	nt	nt	3.7µM	3.7µM	i
Cc1ccc(Cn2c(=O)n(-c3cccc(C(F)(F)F)c3)c(=O)c3c(C)c(C)sc32)c(C)c1	i	nt	nt	?	?	i
Cc1ccc(-n2ncc(C(=O)NCCCN3CCc4ccccc4C3)c2C2CCN(C(=O)OC(C)(C)C)CC2)c(C)c1	nt	nt	nt	21µM	21µM	nt
CC(C)(C)[C@@H]1C=C(C(=O)Nc2ccccc2)O[C@H](OCc2ccc(CO)cc2)C1	i	i	i	20.6µM	23.1µM	i
CC(C)N(C(=O)CSc1nnc(NC(=O)c2cccs2)s1)C(C)C	23µM	i	i	i	i	i
N#CC1=C2SCC(O)(c3ccccc3)N2C(=O)CC1c1ccccc1F (stereo unspecified)	?	?	16µM	8.2µM	13µM	9.2µM
COc1ccc2c(c1)c(=O)c(C(=O)O)c(-c1ccc3c(c1)OCO3)n2C	i	i	i	i	i	i
C=CCN(CC=C)S(=O)(=O)c1ccc(NC(=S)NC(=O)Cc2ccc(OC)cc2)cc1	21µM	i	?	21µM	?	i
COc1cc(NC(=O)c2cccc(C)c2)c(OC)cc1NC(=O)CN1CCOCC1	i	i	i	18µM	?	i
C=CCn1c(SCCOc2ccccc2)nnc1C(C)NC(=O)c1ccccc1 (stereo unspecified)	?	i	i	i	?	i
Cc1ccc2c(C)c(C(=O)N(C)C(C)c3ccon3)oc2c1C (stereo unspecified)	?	i	i	16.4µM	?	i
CNC(=O)C(=O)Nc1ccc2c(c1)N(S(=O)(=O)c1cccs1)CCC2	i	i	i	?	?	i
COC(=O)C1=C(C)NC(=O)C1(NS(=O)(=O)c1ccc(NC(C)=O)cc1)C(F)(F)F (stereo unspecified)	i	i	i	i	i	i
Cc1ccc(S(=O)(=O)CC(=O)N2CCN(c3ccc(F)cc3)CC2)cc1	i	i	i	i	i	i
Cn1c(=O)[nH]c(=O)c2c1nc(Br)n2CCOc1ccccc1	?	i	i	16.4µM	10.3µM	?
O=C(N/N=C\c1c(O)ccc2ccccc12)c1cncc(Br)c1	?	?	1µM	0.82µM	1.6µM	2.9µM
O=C1C(=Cc2ccc(F)cc2)CCc2ccccc21	i	i	i	20.6µM	16.4µM	i
Cc1csc(NC(=O)C2CC(=O)N(c3ccc4c(c3)OCCO4)C2)n1 (stereo unspecified)	i	i[9.24 µM]	i	i	i	i
O=C(NC1CCN(Cc2ccccc2)CC1)c1cccc(S(=O)(=O)Nc2cc(C(F)(F)F)ccc2Cl)c1	23µM	i	i	?	?	?
O=C(Nc1ccc(F)cc1)c1sc2cc(C(F)(F)F)cnc2c1-c1cccs1	i	i	i	18.4µM	?	i
SMILES	KB-V1 cytotox	HT1080-NT tox	HT1080 IDH1KD tx	TDP1 cell noCPT	TDP1 cell CPT	KB-3-1 cytotox
CCn1c(C)nc2cc(C(=O)N/N=C(\C)c3ccc(OC)cc3O)ccc21	?	?	15µM	10µM	9.2µM	i
COc1ccc(C2c3ccc4ccccc4c3Oc3ncn4nc(Cc5ccccc5)nc4c32)cc1OC (stereo unspecified)	i	i	?	?	i	i
COc1cccc(CN2CC(C(=O)NCC3CCOCC3)CCC2=O)c1 (stereo unspecified)	i	i	i	i	i	i
Cn1c(=O)c2[nH]c(SCCN)nc2n(C)c1=S	i	i	i	i	i	i
CCOC(=O)c1[nH]c(C)c(CCC(=O)N2CCN(c3cc(C)ccc3C)CC2)c1C	?	nt	nt	23µM	?	?
Cc1ccc(NCCCn2cnc(C(=O)Nc3ccc(C)c(C)c3)n2)cc1C	?	i	i	i	i	i

Screening results (PubChem)
